Legend:
Details in all cases: concentration: 1 μM, replicates: in singlicate; n = 1
GRK1 = tested on: GRK1
GRK2 = tested on: T1, GRK2
T1 construct: gene ADRBK1

GRK3 = tested on: T2, GRK3
T2 construct: gene ADRBK2

GRK4 = tested on: GRK4
GRK7 = tested on: GRK7
GSK3A = tested on: GSK3A
GSK3B = tested on: GSK3B
HASPIN = tested on: T3, HASPIN
T3 construct: gene GSG2

HCK = tested on: HCK
HIPK1 = tested on: HIPK1
HIPK2 = tested on: HIPK2
HIPK3 = tested on: HIPK3
HIPK4 = tested on: HIPK4
HPK1 = tested on: HPK1
HUNK = tested on: HUNK
ICK = tested on: ICK
IGF1R = tested on: IGF1R
IKK-alpha = tested on: T4, IKK-alpha
T4 construct: gene CHUK

IKK-beta = tested on: T5, IKK-beta
T5 construct: gene IKBKB

IKK-epsilon = tested on: T6, IKK-epsilon
T6 construct: gene IKBKE
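Further: KINOMEscan kinase panel screen.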

Structure (SMILES) | %Inh (GRK1) [%] | %Inh (GRK2) [%] | %Inh (GRK3) [%] | %Inh (GRK4) [%] | %Inh (GRK7) [%] | %Inh (GSK3A) [%] | %Inh (GSK3B) [%] | %Inh (HASPIN) [%] | %Inh (HCK) [%] | %Inh (HIPK1) [%] | %Inh (HIPK2) [%] | %Inh (HIPK3) [%] | %Inh (HIPK4) [%] | %Inh (HPK1) [%] | %Inh (HUNK) [%] | %Inh (ICK) [%] | %Inh (IGF1R) [%] | %Inh (IKK-alpha) [%] | %Inh (IKK-beta) [%] | %Inh (IKK-epsilon) [%]
CC(C)(C)c1ccc(-n2cnc3c(N)ncnc32)cc1 [SKF-97263] | 3 | 0 | 0 | 24 | 0 | 31 | 4 | 64 | 13 | 19 | 0 | 6 | 0 | 60 | 14 | 17 | 11 | 0 | 7 | 19
CCn1c(-c2ccncc2)nc2cnccc21 [SB-735216] | 11 | 4 | 63 | 45 | 24 | 9 | 30 | 57 | 7 | 10 | 18 | 24 | 15 | 0 | 27 | 10 | 0 | 20 | 23 | 10
CS(=O)(=O)CCNCc1nc(-c2ccc3ncnc(Nc4ccc(OCc5cccc(F)c5)c(Cl)c4)c3c2)cs1.Cl [GW583340] | 0 | 0 | 28 | 0 | 0 | 0 | 1 | 0 | 0 | 0 | 0 | 0 | 0 | 33 | 0 | 0 | 0 | 3 | 6 | 7
CCC(CC)(CC)n1cnc2c(N)ncnc21 [SKF-97620] | 40 | 16 | 0 | 8 | 14 | 0 | 35 | 9 | 9 | 17 | 10 | 19 | 8 | 0 | 34 | 32 | 0 | 30 | 8 | 0
Fc1ccc(-c2ncn(CCCNCc3ccccc3)c2-c2ccncc2)cc1 | 12 | 0 | 0 | 12 | 5 | 8 | 28 | 12 | 7 | 25 | 23 | 45 | 0 | 8 | 7 | 12 | 4 | 0 | 9 | 10
C[C@H]1CC[C@@H](C(=O)Nc2ccccc2)CN1c1cc(-c2ccc3c(N)n[nH]c3c2)nc(N)n1 [GSK2283293] | 0 | 0 | 31 | 25 | 0 | 0 | 0 | 0 | 3 | 22 | 0 | 0 | 0 | 37 | 0 | 0 | 15 | 7 | 0 | 8
NC(=O)c1sc(-n2cnc3ccccc32)cc1OCc1ccccc1F [GSK1024306] | 0 | 0 | 21 | 7 | 0 | 7 | 0 | 49 | 0 | 0 | 44 | 0 | 24 | 51 | 0 | 0 | 0 | 0 | 2 | 0
CS(=O)(=O)CCNCc1ccc(-c2ccc3ncnc(Nc4ccc(OCc5ccccc5)c(Cl)c4)c3c2)o1.Cl [GW574783] | 2 | 1 | 20 | 0 | 0 | 8 | 1 | 30 | 18 | 0 | 13 | 18 | 18 | 22 | 14 | 0 | 13 | 0 | 0 | 7
